Each molecule was assayed on WHIM30 (cells of a triple-negative basal-like breast cancer xenograft) (assay: cell viability of combination (% of vehicle); higher = less cytotoxic). Conditions: 1 µM; 72 h; partner dose: 10 nM.
Procedure: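 PDX cells were treated for 72 h with each drug at 1 µM plus carfilzomib (10 nM; 100 nM for WHIM2). Luciferase viability is expressed as percent of vehicle.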

Point of comparison: `CCN(CC)CCNC(=O)c1c(C)[nH]c(C=C2C(=O)Nc3ccc(F)cc32)c1C` [Sunitinib] + CC(C)C[C@H](NC(=O)[C@H](CCc1ccccc1)NC(=O)CN1CCOCC1)C(=O)N[C@@H](Cc1ccccc1)C(=O)N[C@@H](CC(C)C)C(=O)[C@@]1(C)CO1 [Carfilzomib], “cell viability of combination” value 33.2. Against it:
- Cl.Fc1ccc(C2CCNCC2COc2ccc3c(c2)OCO3)cc1 (stereo not given) [Paroxetine HCl] + CC(C)C[C@H](NC(=O)[C@H](CCc1ccccc1)NC(=O)CN1CCOCC1)C(=O)N[C@@H](Cc1ccccc1)C(=O)N[C@@H](CC(C)C)C(=O)[C@@]1(C)CO1 [Carfilzomib] — lower, 12.9
- Clc1ccc(CSC(Cn2ccnc2)c2ccc(Cl)cc2Cl)cc1.O=[N+]([O-])O (stereo not given) [Sulconazole Nitrate] + CC(C)C[C@H](NC(=O)[C@H](CCc1ccccc1)NC(=O)CN1CCOCC1)C(=O)N[C@@H](Cc1ccccc1)C(=O)N[C@@H](CC(C)C)C(=O)[C@@]1(C)CO1 [Carfilzomib] — lower, 14.2
- Nc1ncn(C2OC(CO)C(O)C2O)c(=O)n1 (stereo not given) [5-Azacytidine] + CC(C)C[C@H](NC(=O)[C@H](CCc1ccccc1)NC(=O)CN1CCOCC1)C(=O)N[C@@H](Cc1ccccc1)C(=O)N[C@@H](CC(C)C)C(=O)[C@@]1(C)CO1 [Carfilzomib] — lower, 20.7
- CCC(=C(c1ccccc1)c1ccc(OCCN(C)C)cc1)c1ccccc1.O=C(O)CC(O)(CC(=O)O)C(=O)O [Tamoxifen Citrate] + CC(C)C[C@H](NC(=O)[C@H](CCc1ccccc1)NC(=O)CN1CCOCC1)C(=O)N[C@@H](Cc1ccccc1)C(=O)N[C@@H](CC(C)C)C(=O)[C@@]1(C)CO1 [Carfilzomib] — lower, 23.8
- O=C(NN=Cc1ccc([N+](=O)[O-])o1)c1ccc(O)cc1 [Nifuroxazide] + CC(C)C[C@H](NC(=O)[C@H](CCc1ccccc1)NC(=O)CN1CCOCC1)C(=O)N[C@@H](Cc1ccccc1)C(=O)N[C@@H](CC(C)C)C(=O)[C@@]1(C)CO1 [Carfilzomib] — lower, 12.5
- CNC(=O)c1cc(Oc2ccc(NC(=O)Nc3ccc(Cl)c(C(F)(F)F)c3)cc2)ccn1 [Sorafenib] + CC(C)C[C@H](NC(=O)[C@H](CCc1ccccc1)NC(=O)CN1CCOCC1)C(=O)N[C@@H](Cc1ccccc1)C(=O)N[C@@H](CC(C)C)C(=O)[C@@]1(C)CO1 [Carfilzomib] — lower, 18
- Clc1ccc(C(Cn2ccnc2)OCc2ccsc2Cl)c(Cl)c1 (stereo not given) [Tioconazole] + CC(C)C[C@H](NC(=O)[C@H](CCc1ccccc1)NC(=O)CN1CCOCC1)C(=O)N[C@@H](Cc1ccccc1)C(=O)N[C@@H](CC(C)C)C(=O)[C@@]1(C)CO1 [Carfilzomib] — lower, 16.9
- Clc1ccc(C(Cn2ccnc2)OCc2c(Cl)cccc2Cl)c(Cl)c1.O=[N+]([O-])O (stereo not given) [Isoconazole nitrate] + CC(C)C[C@H](NC(=O)[C@H](CCc1ccccc1)NC(=O)CN1CCOCC1)C(=O)N[C@@H](Cc1ccccc1)C(=O)N[C@@H](CC(C)C)C(=O)[C@@]1(C)CO1 [Carfilzomib] — lower, 16.4
- CNC(=O)c1cc(Oc2ccc(NC(=O)Nc3ccc(Cl)c(C(F)(F)F)c3)c(F)c2)ccn1 [Regorafenib] + CC(C)C[C@H](NC(=O)[C@H](CCc1ccccc1)NC(=O)CN1CCOCC1)C(=O)N[C@@H](Cc1ccccc1)C(=O)N[C@@H](CC(C)C)C(=O)[C@@]1(C)CO1 [Carfilzomib] — lower, 22.4
- CC1(C)CCC(c2ccc(Cl)cc2)=C(CN2CCN(c3ccc(C(=O)NS(=O)(=O)c4ccc(NC(CCN5CCOCC5)CSc5ccccc5)c(S(=O)(=O)C(F)(F)F)c4)cc3)CC2)C1 (stereo not given) [ABT-263 (Navitoclax)] + CC(C)C[C@H](NC(=O)[C@H](CCc1ccccc1)NC(=O)CN1CCOCC1)C(=O)N[C@@H](Cc1ccccc1)C(=O)N[C@@H](CC(C)C)C(=O)[C@@]1(C)CO1 [Carfilzomib] — lower, 13.3
- Oc1c(Cl)cc(Cl)c2cccnc12 [Chloroxine] + CC(C)C[C@H](NC(=O)[C@H](CCc1ccccc1)NC(=O)CN1CCOCC1)C(=O)N[C@@H](Cc1ccccc1)C(=O)N[C@@H](CC(C)C)C(=O)[C@@]1(C)CO1 [Carfilzomib] — lower, 19
- CCCSc1nc(NC2CC2c2ccc(F)c(F)c2)c2nnn(C3CC(OCCO)C(O)C3O)c2n1 (stereo not given) [Ticagrelor] + CC(C)C[C@H](NC(=O)[C@H](CCc1ccccc1)NC(=O)CN1CCOCC1)C(=O)N[C@@H](Cc1ccccc1)C(=O)N[C@@H](CC(C)C)C(=O)[C@@]1(C)CO1 [Carfilzomib] — lower, 14.4
- CC[C@@H]1/C=C(\C)C[C@H](C)C[C@H](OC)[C@H]2O[C@@](O)(C(=O)C(=O)N3CCCC[C@H]3C(=O)O[C@H](/C(C)=C/[C@@H]3CC[C@H](Cl)[C@H](OC)C3)[C@H](C)[C@@H](O)CC1=O)[C@H](C)C[C@@H]2OC [Pimecrolimus] + CC(C)C[C@H](NC(=O)[C@H](CCc1ccccc1)NC(=O)CN1CCOCC1)C(=O)N[C@@H](Cc1ccccc1)C(=O)N[C@@H](CC(C)C)C(=O)[C@@]1(C)CO1 [Carfilzomib] — lower, 11.7
- Cl.Cl.Fc1ccc(C(c2ccc(F)cc2)N2CCN(CC=Cc3ccccc3)CC2)cc1 [Flunarizine 2HCl] + CC(C)C[C@H](NC(=O)[C@H](CCc1ccccc1)NC(=O)CN1CCOCC1)C(=O)N[C@@H](Cc1ccccc1)C(=O)N[C@@H](CC(C)C)C(=O)[C@@]1(C)CO1 [Carfilzomib] — lower, 15
- COc1cccc2c1C(=O)c1c(O)c3c(c(O)c1C2=O)CC(O)(C(=O)CO)CC3OC1CC(N)C(O)C(C)O1 (stereo not given) [Doxorubicin] + CC(C)C[C@H](NC(=O)[C@H](CCc1ccccc1)NC(=O)CN1CCOCC1)C(=O)N[C@@H](Cc1ccccc1)C(=O)N[C@@H](CC(C)C)C(=O)[C@@]1(C)CO1 [Carfilzomib] — lower, 8.32
- CNC(=O)c1cc(Oc2ccc(NC(=O)Nc3ccc(Cl)c(C(F)(F)F)c3)c(F)c2)ccn1.Cl [Regorafenib hydrochloride] + CC(C)C[C@H](NC(=O)[C@H](CCc1ccccc1)NC(=O)CN1CCOCC1)C(=O)N[C@@H](Cc1ccccc1)C(=O)N[C@@H](CC(C)C)C(=O)[C@@]1(C)CO1 [Carfilzomib] — lower, 32.8
- CC(NCCCc1cccc(C(F)(F)F)c1)c1cccc2ccccc12.Cl (stereo not given) [Cinacalcet HCl] + CC(C)C[C@H](NC(=O)[C@H](CCc1ccccc1)NC(=O)CN1CCOCC1)C(=O)N[C@@H](Cc1ccccc1)C(=O)N[C@@H](CC(C)C)C(=O)[C@@]1(C)CO1 [Carfilzomib] — lower, 18.6
- C#Cc1cccc(Nc2ncnc3cc(OCCOC)c(OCCOC)cc23)c1.Cl [Erlotinib Hydrochloride] + CC(C)C[C@H](NC(=O)[C@H](CCc1ccccc1)NC(=O)CN1CCOCC1)C(=O)N[C@@H](Cc1ccccc1)C(=O)N[C@@H](CC(C)C)C(=O)[C@@]1(C)CO1 [Carfilzomib] — lower, 26.3
- Cc1ccc(C(=O)N(CCCN)C(c2nc3cc(Cl)ccc3c(=O)n2Cc2ccccc2)C(C)C)cc1 (stereo not given) + CC(C)C[C@H](NC(=O)[C@H](CCc1ccccc1)NC(=O)CN1CCOCC1)C(=O)N[C@@H](Cc1ccccc1)C(=O)N[C@@H](CC(C)C)C(=O)[C@@]1(C)CO1 [Carfilzomib] — lower, 19.6
